Compound activity (PubChem BioAssay)
Hits are enriched below; roughly 2.2% of the tested compounds scored in any of these assays.
ABCB6 inh 2 = inhibitors of human ABC transporter ABCB6 | Q9NP58 | K562-ABCB6 porphyrin accumulation, flow cytometry, 1 h; hits give low values | fluorescence ratio to DMSO, % at 10 µM | actives 0.19% (n = 360,000) | AID 602162;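 active means fluorescence ratio to DMSO below 75%, the collection mean minus 3 SD; inconclusive means too few cells collected in the well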;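 further: signal is porphyrin accumulated inside mitochondria; 100% equals median channel fluorescence of DMSO control wells; lower ratio means ABCB6 inhibition with less porphyrin fluorescence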
Target sequence (Q9NP58 whole entry, looked up): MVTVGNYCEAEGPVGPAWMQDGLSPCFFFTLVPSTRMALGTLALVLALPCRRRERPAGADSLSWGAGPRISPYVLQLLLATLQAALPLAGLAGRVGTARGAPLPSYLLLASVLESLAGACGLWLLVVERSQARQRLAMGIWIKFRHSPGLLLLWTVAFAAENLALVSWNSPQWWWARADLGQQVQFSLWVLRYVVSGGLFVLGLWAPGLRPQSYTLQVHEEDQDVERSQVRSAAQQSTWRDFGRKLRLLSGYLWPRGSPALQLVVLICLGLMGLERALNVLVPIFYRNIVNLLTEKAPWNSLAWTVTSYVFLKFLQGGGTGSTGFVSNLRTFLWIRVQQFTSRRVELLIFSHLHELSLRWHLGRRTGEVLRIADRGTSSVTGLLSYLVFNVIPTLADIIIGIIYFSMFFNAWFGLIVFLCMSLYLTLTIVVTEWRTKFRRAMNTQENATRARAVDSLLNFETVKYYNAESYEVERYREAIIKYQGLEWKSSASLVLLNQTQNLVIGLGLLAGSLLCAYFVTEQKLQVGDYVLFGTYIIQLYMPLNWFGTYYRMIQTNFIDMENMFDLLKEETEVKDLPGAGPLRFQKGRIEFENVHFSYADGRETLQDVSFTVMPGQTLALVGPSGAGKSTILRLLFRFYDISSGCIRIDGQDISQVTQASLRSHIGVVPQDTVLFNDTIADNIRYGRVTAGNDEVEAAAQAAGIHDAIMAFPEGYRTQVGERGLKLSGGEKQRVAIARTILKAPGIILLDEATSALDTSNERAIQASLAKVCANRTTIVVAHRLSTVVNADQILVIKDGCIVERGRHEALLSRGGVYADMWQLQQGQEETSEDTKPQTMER
MIN6 prolif = MIN6 beta-cell proliferation induction. MIN6 cells proliferation, ATPlite luminescence, 48 h; cells starved in 0.2% serum; 100% = growth in 10% serum. proliferation, % at 10 µM. actives 0.29% (n = 330,000). AID 2380;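 active means compounds whose signal lies at least 3.5 SD above the mean of all wells on their plate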;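 further: 0% = DMSO-treated cells in low-serum medium and 100% = 10% serum control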
H9c2 protect = myocardial damage modulation in H9c2 cells | protection from H2O2 cell death, % at 20 µM | H9c2 cardiomyocytes, H2O2 injury protection, ATPLite, 2 h | actives 0.63% (n = 360,000);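 active means compounds giving at least 50% protection of heart cells from peroxide-induced death in the single-dose screen, raw or plate-pattern-corrected value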;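 further: 0% = DMSO wells with peroxide and 100% = DMSO wells without peroxide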
Myeloid diff 2 = myeloid differentiation induction; ER-HoxA9 myeloid progenitors, lysozyme-GFP differentiation, flow cytometry; calls only at 10 µM; actives 1% (n = 360,000); AID 624256;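 active means normalized GFP-positive differentiation at or above the plate's own cutoff, the solvent-only control mean plus 3 SD; inconclusive means no clear call, values can overlap the other calls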;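 further: cells exposed to compound for four days before flow analysis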
hiPSC survival = hiPSC single-cell survival enhancement; ATPlite luminescence; 100% = ROCK inhibitor wells, 0% = DMSO; survival enhancement, % at 20 µM; actives 0.044% (n = 360,000); AID 602274; in the data active means survival enhancement above about 18%;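 further: cells exposed to compounds for 16 hours before the ATP read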
Numbers without * were called inactive; i = inactive; ? = inconclusive; . = no result given; + = active, no number.

SMILES	ABCB6 inh 2	MIN6 prolif	H9c2 protect	Myeloid diff 2	hiPSC survival
O=[N+]([O-])/C=C/c1c(Cl)cccc1Cl	109	.	-21	+	-1
O=C1NC(=O)N(c2ccc(Cl)cc2)C(=O)/C1=C/c1coc2ccc(O)cc2c1=O	99	-4	-6	+	0
O=c1[nH]c2ccccc2n1CCCN1CCC(n2c(=O)[nH]c3cc(Cl)ccc32)CC1	99	-2	63*	i	-1
CC1CCCN(c2ccc(C(=O)N3CCC4(CC3)OCCO4)cc2[N+](=O)[O-])C1 (configuration not stated)	97	-1	3	i	0
N#C/C(=C\c1ccc(O)cc1)C(=O)O (tested in a mixture with another compound)	108	.	1	+	3
Cc1ccc2nsnc2c1-n1c(C)nc2ccccc2c1=O	104	-2	-1	+	3
CN1CCCN(C(=O)COc2ccc(F)cc2Cl)CC1	102	-1	-4	i	1
N#CC(C#N)=Cc1ccc(N2CCOCC2)cc1	100	0	2	i	-1
O=C(COc1ccccc1)N1CCN(CC2CC=CCC2)CC1 (configuration not stated)	97	1	-1	i	0
CC(=O)OC1C(=O)OCC23CCC4(C)OC4C2OC2CC(OC(=O)C=CC=CC(=O)OCCC1C)C3(C)C21CO1 (configuration not stated)	91	.	56*	?	-4
CC(C)COC(=O)c1ccccc1C(=O)OCC(C)C	98	-1	-5	i	3
C[C@]12CC[C@H](O)CC1C(=O)CC1C2CC[C@@]2(C)C1CC[C@@H]2O (some centres not stated)	99	0	0	i	-2
COc1ccc(OC)c(NC2=NCCS2)c1	101	-3	3	i	0
COC(=O)C1=C(c2cccc(OCc3ccccc3)c2)C[C@@H]2CC[C@H]1N2C(=O)NCc1ccc(N(C)C)cc1	88	-7	-2	+	-3
O=C(Nc1ccccc1)c1c(O)[nH]c(=O)[nH]c1=O	95	-2	2	i	3
O=C1NC(=O)N(c2ccccc2)C(=O)/C1=C/c1coc2ccc(O)cc2c1=O	94	-1	-16	+	-1
COC(=O)C1=C(c2ccc(F)cc2OCc2ccccc2)C[C@@H]2CC[C@H]1N2C(=O)NCc1ccccc1Cl	95	-6	4	+	-3
C=CCn1c(O)c(C(C)=NCc2ccco2)c(=O)[nH]c1=O	96	-3	13	i	1
COC(=O)C1=C(c2ccc(S(C)(=O)=O)cc2)C[C@@H]2CC[C@H]1N2C(=O)N1CCC(O)CC1	99	2	-2	i	2
CC(C)CCn1c(N)c(C(=O)OCC2CCCO2)c2nc3ccccc3nc21 (configuration not stated)	107	-2	14	+	11
NC(=O)CN1CCCC1=O	104	-3	-4	i	2
C[Se]C[C@@H](N)C(=O)O	96	-1	11	i	2
CC(C)[C@H]1C(=O)N2CCC[C@H]2[C@]2(O)O[C@](NC(=O)[C@@H]3C=C4c5cccc6[nH]cc(c56)C[C@H]4N(C)C3)(C(C)C)C(=O)N12	122	-6	10	+	0
Cc1ccc(-n2c(O)c(C=Nc3ccc(S(N)(=O)=O)cc3)c(=O)[nH]c2=O)cc1	99	-4	-2	i	2
Fc1cccc(F)c1-c1nc(-c2ccc(Cl)cc2)no1	99	1	-8	i	0
SMILES	ABCB6 inh 2	MIN6 prolif	H9c2 protect	Myeloid diff 2	hiPSC survival
Cc1cccc(N2C(=O)NC(=O)/C(=C\c3cnc(-c4ccccc4)nc3)C2=O)c1	98	-3	2	i	0
C=C1C(C)C2C(Cc3ccccc3)NC(=O)C23OC(=O)/C=C/C(O)CCCC(C)C/C=C/C3C1O (configuration not stated)	87	.	57*	.	30*
CN(C)c1ccc(/C=C/c2cc[n+](C)c3ccccc23)cc1	832	.	-19	?	-3
CCCCCCC(=O)N/N=C/c1c(O)n(C2CC2)c(=S)[nH]c1=O	103	-3	6	i	0
CCOC(=O)c1cccc(C2=C(CNC(C)=O)[C@H]3CC[C@@H](C2)N3Cc2ccccc2)c1	100	.	-2	i	2
CC(=O)c1c(O)n(-c2cccc(Cl)c2)c(=O)[nH]c1=O (tested in a mixture with another compound)	98	-2	-4	i	0
CCCNC(=O)c1c(N)n(CC2CCCO2)c2nc3ccccc3nc12 (configuration not stated)	100	-2	4	i	-2
C#C[C@]1(O)[C@H](O)CC2C3CC[C@H]4C[C@@H](O)CC[C@]4(C)C3CC[C@@]21C (some centres not stated)	98	0	10	+	2
COc1ccc(Cn2c(O)c(C=NCCCn3ccnc3)c(=O)[nH]c2=O)cc1	105	-3	0	i	18*
C=C1C(=O)O[C@@H]2C[C@@H](C)[C@@H]3C=CC(=O)[C@@]3(C)[C@@H](O)[C@H]12	95	-8	-37	?	82*
Cc1ccc(-n2c(O)c(C=NCCN(C)C)c(=O)[nH]c2=O)cc1	104	-3	4	i	-1
C=CCn1c(=O)c(C=Nc2cccc([N+](=O)[O-])c2)c(O)n(CCCC)c1=O	100	-3	3	+	-1
COC(=O)C1=C(c2ccc3ccccc3c2)C[C@@H]2CC[C@H]1N2C(=O)NCc1ccc(F)cc1	100	-7	-10	i	4
CCOC(=O)c1ccc2[nH]c(-c3ccc(S(=O)(=O)F)cc3)cc(=O)c2c1	102	-3	-2	+	0
O=C1NC(=O)N(Cc2ccco2)C(=O)/C1=C\c1cccn1CCOc1ccc(Cl)cc1	122	-6	-2	+	-2
CN1CC=C(c2c[nH]c3ccccc23)CC1	102	0	10	+	-2
CC1=CC2OC3CC4OC(=O)C=CC=CC(=O)OCCC(C)C(O)C(=O)OCC2(CC1O)C4(C)C31CO1 (configuration not stated)	98	.	54*	?	-1
C[CH2][Hg][S]c1ccccc1C(=O)O	92	-8	-42	+	-3
O=c1[nH]c2ccccc2n1C1CCN(Cc2ccc(-c3nc4ccccc4nc3-c3ccccc3)cc2)CC1	119	.	.	i	-1
CCCCn1nnnc1C(CCc1ccccc1)N1CCC(n2c(=O)[nH]c3ccccc32)CC1 (configuration not stated)	95	.	31	i	-2
